From PubChem
FBPA Giardia inh – blocks Giardia fructose-bisphosphate aldolase activity; AID 2451; Potency, µM (titrated, usually from 59.6 µM), without a hit: at the highest dose activity, negative = inhibition, most hits filed as inhibitors; A8B2U2; 290,000 compounds, 0.71% hits; purified Giardia FBPA; note: potency is the fitted concentration of half-maximal effect; nearly all actives have a fitted effect of over 55% in size
Target sequence (A8B2U2 whole entry, looked up): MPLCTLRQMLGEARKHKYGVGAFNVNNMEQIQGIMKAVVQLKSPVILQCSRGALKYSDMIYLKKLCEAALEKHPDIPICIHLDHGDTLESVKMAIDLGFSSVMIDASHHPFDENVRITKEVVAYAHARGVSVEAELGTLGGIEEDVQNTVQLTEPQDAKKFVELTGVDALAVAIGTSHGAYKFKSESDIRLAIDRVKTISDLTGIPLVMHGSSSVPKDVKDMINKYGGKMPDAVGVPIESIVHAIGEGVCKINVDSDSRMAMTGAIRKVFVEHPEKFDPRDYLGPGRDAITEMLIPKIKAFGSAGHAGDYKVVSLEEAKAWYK
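Giardia FBPA (40 nM reagent) was preincubated 10 min at RT with compound (up to 57.5 uM final), then substrate plus GAPDH/TPI/NAD/arsenate coupling system with diaphorase/resazurin was added; resorufin fluorescence (525/598 nm) was read after 20 min.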
Sm TGR block – blocks Schistosoma mansoni thioredoxin glutathione reductase; Q962Y6; purified TGR, DTNB reduction, TNB absorbance 405 nm; Potency, µM (highest dose often 114 µM), without a hit: at the top dose activity change, negative = inhibition, most hits filed as inhibitors; 360,000 compounds, 3% hits; AID 485364; note: potency is the fitted concentration of half-maximal effect; nearly all actives have a fitted effect of over 60% in size
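Kinetic colorimetric format: TGR-catalysed, NADPH-driven DTNB reduction monitored via TNB absorbance. Enzyme dispensed at 20 nM; compound exposure 15 min at room temperature before reaction start.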
HCMV antiviral – inhibitors of human cytomegalovirus; 410,000 compounds, 4.5% hits; activity change, negative = inhibition, % at 57.5 µM; HFF cells, HCMV-luciferase reporter, 72 h; stronger effect = lower value; in the data active = activity change below about -60%; inconclusive = no clear call, values can overlap the other calls; inactive = above about -39%
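Steps: HFFs plated, 16 h 37C; compounds added; HCMV-luciferase added to MOI 1 PFU/cell; 72 h 37C; OneGlo reagent, 5 min room temperature; luminescence read, normalized to controls.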
Pf growth 48h – inhibits P. falciparum growth in the first generation, 48 h; P. falciparum luciferase growth in erythrocytes, 48 h; Potency, µM (top dose mostly 28.7 µM), for the others: at the top dose activity change, negative = inhibition, hits mostly inhibitors; 310,000 compounds, 5.9% hits; note: potency is the fitted concentration of half-maximal effect
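Luminescence readout; reporter = integrated firefly luciferase in P. falciparum. RBC culture at 2% hematocrit, 0.1% parasitemia final, 37 C/5% CO2; decreased signal taken as growth inhibition.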
Pf growth 96h – P. falciparum growth inhibition at 96 hour, primary screen for plastid delayed-death inhibitors | P. falciparum luciferase reporter growth, 96 h | Potency, µM (top dose mostly 28.7 µM), for inactives: at the top dose activity change, negative = inhibition, hits mostly inhibitors | 320,000 compounds, 6.9% hits | AID 504834; note: potency is the fitted concentration of half-maximal effect
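P. falciparum expressing integrated firefly luciferase grown in erythrocytes (2% hematocrit, 0.05% parasitemia final) with compounds for 96 hours at 37 C, 5% CO2. Growth inhibition read as loss of luminescence after adding luciferase detection reagent.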
Active calls of the source: *; ? = inconclusive; . = no result given; ! = a repeat was not active; [ ] = another dose, or the depositor's remark. Only some compounds are listed: those with a hit (about 14% of all), similar ones and a draw of the others. Unless noted, calls come from the whole dose curve; as a rule, active = well fitted curve in the direction sought with a large enough effect; inconclusive = small, poorly fitted or top-dose-only effect, or another doubt; inactive = no such curve, though single readings can be large; an effect the other way counts as inactive or inconclusive. % is set by controls: 0 for no effect and ±100 for the full control effect.

SMILES | FBPA Giardia inh | Sm TGR block | HCMV antiviral | Pf growth 48h | Pf growth 96h
CN1CCN(c2ccccc2NC(=O)c2ccc(-c3cccc(Cl)c3)o2)CC1 | . | -5.4% | 26.6 | ? | -15.7%
CCCCC1(CO)C(=O)N(c2ccccc2)N(c2ccccc2)C1=O | -7.8% | -12.5% | -11.3 | 2.0% | 0.0%
O=C1NCCCC2c3c(cc(Br)c(O)c3Br)OC12N1CCOCC1 (centres undefined) | -4.8% | 39.8µM* | -14.2 | 1.8% | ?
NS(=O)(=O)c1ccc(NS(=O)(=O)c2ccc(NC(=S)Nc3ccccc3)cc2)cc1 | -1.3% | ? | -21.8 | 10.0% | 29.5%
CC1=C(C(=O)N(C(C)C)C(C)C)CC(CC(=O)NC2CCCC2)C(=O)N1Cc1ccc(C(C)(C)C)cc1 (centres undefined) | . | . | -0.2 | . | .
COc1ccc(NC(=S)NC2CCCCCC2)c(OC)c1 | 2.9% | 8.4% | -77.2* | ? | 2.6%
O=C1C=C(c2cccc3c2sc2ccccc23)C[C@@H](c2ccc(Cl)cc2)C1 | . | -13.7% | 3.1 | -16.1% | 16.1%
CCCOC(=O)c1cccc(Nc2nc(-c3cccnc3)nc3ccccc23)c1 | -19.8% | 4.9% | 133.5 | 9.28µM* | 0.0%
CS(=O)(=O)Nc1ccccc1C(=O)Nc1cccc(Cl)c1 | 15.9% | -4.2% | -67.4* | -21.4% | -1.0%[5.75 µM]
O=C(COc1ccc(/C=N/NC(=O)c2ccccc2)cc1)Nc1ccc([N+](=O)[O-])cc1 | 2.0% | 0.0% | 48.8 | 36.8% | 32.3%
c1ccc(C(c2nnnn2C2CCCCC2)N2CCc3ccccc3C2)nc1 (centres undefined) | ? | -7.0% | . | -7.1% | ?
CC(C)(C)c1ccc(CC(=O)N2CCC2(C)C(=O)NS(=O)(=O)c2cccc(OC(F)F)c2)cc1 (centres undefined) | . | . | -20.1 | . | .
CCc1ccccc1NC(=O)Nc1nnc(N2CCCC2)s1 | . | -8.1% | -2.5 | . | .
Cc1ccc(N2NC3(CCN(C(N)=O)CC3)NC2=O)cc1 | -6.5% | 39.8µM* | 23.9 | 17.3% | 30.6%
CC1CCN(c2nncc3ccccc23)CC1 | -0.8% | 4.7% | -33.9 | ? | 6.57µM*
Cc1ccc(S(=O)(=O)N2CCCCC2)cc1NC(=S)NC(=O)c1ccco1 | ? | ? | -22.1 | ? | 4.15µM*
O=C(CN1CCN(c2ccccc2F)CC1)NC(=O)NCc1ccco1 | -2.6% | 28.2µM* | 7.4 | 4.0% | ?
COc1ccc(C(=O)O)cc1F | 9.8% | 17.7% | 26.6 | 10.2% | -23.3%
C[N+](C)(C)CCC(=O)c1cccc2ccccc12 | 17.3% | . | . | . | .
Cc1ccc(NS(=O)(=O)c2ccc3c(c2)NC(=O)CCS3)c(Cl)c1 | . | -1.2% | -38.4 | 4.65µM* | ?
CC(=O)Nc1nc(-c2ccc([N+](=O)[O-])cc2)cs1 | -2.5% | 4.5% | -84.8* | 23.7% | -14.4%
Nn1c(Cc2ccccc2)n[nH]c1=S | -16.1% | -1.2% | -24.9 | 2.9% | 25.3%
Cn1nc(C(=O)N2CCN(C(c3ccccc3)c3ccccc3)CC2)c2ccccc2c1=O | 7.4% | 10.9% | 0.0 | 4.65µM* | 11.7µM*
NC(=O)N1c2ccccc2C=Cc2ccccc21 | 4.3% | 8.9% | -19.0 | ? | ?
C/C=C\C=C\C(=O)N1CC2(CC(c3cccc(NC(=O)CC(c4ccccc4)c4ccccc4)c3)=NO2)C[C@H]1C(N)=O (some centres undefined) | -9.8% | 7.08µM* | . | ? | ?
SMILES | FBPA Giardia inh | Sm TGR block | HCMV antiviral | Pf growth 48h | Pf growth 96h
O=C(NCc1ccccc1Cl)c1nnc(CS(=O)(=O)c2ccccc2)o1 | -8.6% | -15.9% | -99.4* | 5.22µM* | 18.8%
CC(C)Nc1nc(NNc2nc(Cl)nc(NC(C)(C)C)n2)nc(NC(C)C)n1 | -3.5% | 11.3% | 74.0 | ? | 13.1µM*
Nc1ccc(O)cc1C(=O)OCC(=O)c1ccc(C2CCCCC2)cc1 | -15.2% | -3.7% | -95.3* | 30.0% | 33.7%
COC(=O)c1c(N)n(-c2ccc(NC(C)=O)cc2)c2nc3ccccc3nc12 | ? | 3.0% | -66.2* | ? | .
Cc1cc(OCC(=O)Nc2ccc3c(c2)OCCO3)ccc1Cl | 4.6% | 8.1% | 34.0 | 3.1% | 8.28µM*
CC(=O)Nc1ccccc1-c1nc2ccc(C(=O)N3CCN(c4ccccc4)CC3)cc2[nH]c1=O | -1.1% | -29.5% | 49.2 | -2.4% | ?
COc1ccc(-c2cc(NC=O)c3ncc(-c4cccc(OC)c4)n3c2)cc1 | . | . | -14.0 | . | .
COc1ccc(S(=O)(=O)NCc2ccc3c(c2)CCN3C(=O)c2ccccc2)cc1OC | . | 1.3% | -19.3 | . | .
Cc1ccc(Cc2c(-c3ccc(Br)cc3)nc3cc(C)ccn23)cc1 | . | . | -2.7 | . | .
COc1ccc(Nc2nc(-c3ccncc3)nc3ccccc23)cc1 | 2.8% | -12.0% | -8.9 | . | 0.7%
O=C(Cc1ccccc1)Nc1ccccc1N1CCN(c2ccccc2)CC1 | -2.3% | 4.0% | ? | 9.28µM* | .
